# Assay results reported in PubChem BioAssay (NCI).
# Compounds without any hit were thinned out: in the full panel of roughly 83,000, 20% have a hit.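 Each cell line was grown in a 96-well plate and treated with one concentration of compound for 48 hours. Values below 10 were considered active.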 Values without a mark were called inactive. Activity calls are given as the source filed them.
# Key:
# Assay in all cases: NCI-60 one-dose screen, 48 h (100 = growth as untreated, 0 = no growth, -100 = all killed)
# Settings in all cases: 10 µM unless noted
# HCT-15 colon = tested on: HCT-15 colon
# HT29 colon = tested on: HT29 colon
# SNB-75 CNS = tested on: SNB-75 CNS
# SNB-19 CNS = tested on: SNB-19 CNS
# U251 CNS = tested on: U251 CNS
# PC-3 prostate = tested on: PC-3 prostate
# SK-MEL-5 melanoma = tested on: SK-MEL-5 melanoma
# UACC-62 melanoma = tested on: UACC-62 melanoma
# SK-MEL-28 melanoma = tested on: SK-MEL-28 melanoma
# LOX IMVI melanoma = tested on: LOX IMVI melanoma
SMILES,growth (HCT-15 colon),growth (HT29 colon),growth (SNB-75 CNS),growth (SNB-19 CNS),growth (U251 CNS),growth (PC-3 prostate),growth (SK-MEL-5 melanoma),growth (UACC-62 melanoma),growth (SK-MEL-28 melanoma),growth (LOX IMVI melanoma)
O=C1Nc2ccc(Br)cc2/C1=N\c1nnc(-c2ccc(Cl)cc2)o1,24.2%,32.5%,46.8%,72%,60.5%,80.1%,77.2%,60.1%,70.8%,–
COc1ccc([C@@H]2[C@@H](O)C(=O)N2c2cc(OC)c(OC)c(OC)c2)cc1,12.4%,1.28% (active),50.7%,31.6%,4.38% (active),16.2%,-28.6% (active),20.3%,61%,16.3%
CC1(C)CC[C@]2(C(=O)N3CCCN(CC#N)CC3)CC[C@]3(C)C(=CC[C@@H]4[C@@]5(C)CC[C@H](O)C(C)(C)[C@@H]5CC[C@]43C)[C@H]2C1,19.1%,34.7%,90.5%,78.3%,56.1%,26.7%,32.2%,54.6%,72%,-83.7% (active)
O=C1c2c(c3c4cc(Br)ccc4[nH]c3c3ccc4ccccc4c23)C(=O)N1CCN1CCNCC1,-87.3% (active),8.96% (active),85%,77.3%,-47.3% (active),67.2%,91.4%,78.8%,95.9%,–
Cc1cnc2nc(NN)[nH]n12,101%,103%,95.6%,95.3%,101%,98.3%,99.8%,95.6%,108%,–
COc1cc2c3c(n(CCCNC4CCCCC4)c(=O)c2cc1OC)-c1cc2c(cc1C3=O)OCO2,-68.7% (active),-69.2% (active),80.6%,2.72% (active),-91.1% (active),-83.6% (active),97.2%,81%,97%,-76.7% (active)
Cc1ccc(/C=C/CC(=O)Nc2ccc(C(=O)Nc3ccc(F)cc3N)cc2)cn1,79.5%,36.1%,74.8%,73.7%,61.1%,53%,69.3%,51.3%,55.6%,49.3%
CNC(=O)c1cc(Oc2ccc3nc(NC(=O)c4cc(C)cc(C)c4)sc3c2)ccn1,66.9%,86%,85.5%,81.3%,89.3%,47.9%,77.4%,76.9%,79.9%,102%
COc1ccc(-c2nc3cc(Cl)c(Cl)cc3n2CC(=O)N=Nc2c(O)[nH]c3ccccc23)cc1,30.6%,78.9%,60%,91.3%,71%,76.1%,53.6%,68.1%,74.7%,9.62% (active)
NS(=O)(=O)c1ccc(-n2cc(CC=O)nn2)cc1,99.8%,101%,90.1%,102%,102%,100%,100%,95.7%,114%,98.9%
CN1CCN(Cc2ccc(NC(=O)c3cncc(C#Cc4cnc5ccc(NC6CCOCC6)nn45)c3)cc2C(F)(F)F)CC1,-48.4% (active),0.122% (active),-56.8% (active),-7.17% (active),-96.7% (active),-15.5% (active),-97.7% (active),-61.8% (active),-74.6% (active),-83.8% (active)
C/C(=N\NC(=S)Nc1ccc(Br)cc1)c1cc2ccccc2oc1=O,10%,90.3%,17.5%,35.2%,17.8%,26.7%,-24.7% (active),-20.5% (active),21.6%,14%
CC(=O)Nc1ccc(NC(=O)Nc2cccc(-c3nc(-c4ccc(NC(=O)c5cccnc5)cc4Cl)no3)c2)cc1C(F)(F)F,25.7%,-41% (active),-64.1% (active),-12.2% (active),-56.1% (active),-61.4% (active),-88.2% (active),-81.6% (active),-81.8% (active),-91.9% (active)
COc1ccc(-c2nc3cc(Cl)c(Cl)cc3n2CC(=O)N=Nc2c(O)[nH]c3ccc(Br)cc23)cc1,-44.8% (active),-24% (active),47.3%,22%,-58% (active),-47.1% (active),51.5%,4.88% (active),-66.9% (active),-77.9% (active)
CCOC(=O)c1c(NCC(=O)Nc2cccc(Cl)c2)sc2c1CCCC2,66.4%,101%,59.5%,82.7%,63.6%,73.6%,84.5%,61.9%,89.5%,35.3%
CCOC(=O)CC(=O)CSC1=NC2C(NN1)N(C)C(=O)N2C (stereo not drawn),63%,62.9%,99%,97.4%,98.6%,89.4%,99.6%,89.4%,89.3%,92.9%
Cc1ccc(NC(=O)c2ccc(CN3CCN(C)CC3)c(C(F)(F)F)c2)cc1Oc1ccc(-c2[nH]nc3ncnc(N)c23)cc1,28.8%,-8.89% (active),93.3%,99.2%,-27.7% (active),78.7%,73%,82.6%,68.6%,-85.3% (active)
Cc1occc1-c1nc2s/c(=C\c3cn(-c4ccccc4)nc3-c3ccccc3)c(=O)n2n1,99.2%,101%,84%,96.8%,97.1%,90.6%,92.4%,92.1%,101%,–
Cc1cc(O)c(=O)cc2c1C[C@H]1CC(C)(C)/C=C/C[C@]3(C)Oc4cc(=O)c(O)cc(C)c4C[C@H]3C[C@H](O)[C@@]1(C)O2,18.5%,8.78% (active),23.9%,11.2%,3.83% (active),9.28% (active),-46.5% (active),-41% (active),11.1%,6.81% (active)
CCCCCc1ccc(S(=O)(=O)N(C(C)=O)c2cccc(-c3csc(N(CCN4CCN(C)CC4)C(C)=O)n3)c2)cc1,-13.6% (active),-41.4% (active),64%,60.6%,-10.8% (active),62.5%,-97.7% (active),-71.4% (active),-85.8% (active),–
CCN(CC)CCN1C(=O)c2c(c3c4cc(Br)ccc4[nH]c3c3ccc4ccccc4c23)C1=O,-88.6% (active),-69.9% (active),77%,-92.7% (active),-86.3% (active),-80.9% (active),-83.6% (active),31.7%,-70.1% (active),–
CS(=O)(=O)c1ccc(-c2nn(-c3ccccc3)cc2/C=C/C(=O)c2ccc(Br)cc2)cc1,64%,97.8%,107%,85.6%,86.1%,89.1%,92.4%,78.9%,102%,67.5%
C=CCn1c(SCC(=O)Nc2cccc(C(=O)/C=C/c3cc(OC)c(OC)c(OC)c3)c2)nc2ccccc2c1=O,11.6%,-23.4% (active),33.9%,53.8%,9.44% (active),51.6%,82.5%,48.8%,83.8%,10%
CC1COc2c(N3CCN(C)CC3)c(F)cc3c(=O)c(C(=O)N/N=C/c4cc[nH]c4)cn1c23 (stereo not drawn),47.1%,14.6%,74.4%,9.01% (active),-41.6% (active),27.9%,25.3%,76%,57.3%,-88.5% (active)
Oc1ccccc1/C=N/Nc1nc(N/N=C/c2ccccc2O)nc(N2CCOCC2)n1,3.87% (active),34.2%,-4.09% (active),41.7%,22%,24.1%,65.8%,88.8%,28%,–
O=S(=O)(Nc1ccc2c(c1)OC(F)(F)O2)c1ccc(-c2cnc(C3CC3)o2)cc1,26.2%,17.2%,19%,47%,32.6%,45.3%,38%,29.4%,58.3%,37.7%
